Data on 1 compound can be found in ChEMBL document CHEMBL4649984, “CBP30, a selective CBP/p300 bromodomain inhibitor, suppresses human Th17 responses” (Proc Natl Acad Sci U S A, 2015).

Values joined by “and” are separate entries in the source; they are usually repeats but may differ in a detail not shown here. Identical values can stand only once.

Test [1] addresses Bromodomain-containing protein 4 (Homo sapiens) (UniProt O60885). Conditions: Compound concentration 10.0 uM, Protein concentration 2.0 uM.
The target of test [2] is T1, Transcription intermediary factor 1-alpha (Homo sapiens) (UniProt O15164).
T1 sequence (whole entry): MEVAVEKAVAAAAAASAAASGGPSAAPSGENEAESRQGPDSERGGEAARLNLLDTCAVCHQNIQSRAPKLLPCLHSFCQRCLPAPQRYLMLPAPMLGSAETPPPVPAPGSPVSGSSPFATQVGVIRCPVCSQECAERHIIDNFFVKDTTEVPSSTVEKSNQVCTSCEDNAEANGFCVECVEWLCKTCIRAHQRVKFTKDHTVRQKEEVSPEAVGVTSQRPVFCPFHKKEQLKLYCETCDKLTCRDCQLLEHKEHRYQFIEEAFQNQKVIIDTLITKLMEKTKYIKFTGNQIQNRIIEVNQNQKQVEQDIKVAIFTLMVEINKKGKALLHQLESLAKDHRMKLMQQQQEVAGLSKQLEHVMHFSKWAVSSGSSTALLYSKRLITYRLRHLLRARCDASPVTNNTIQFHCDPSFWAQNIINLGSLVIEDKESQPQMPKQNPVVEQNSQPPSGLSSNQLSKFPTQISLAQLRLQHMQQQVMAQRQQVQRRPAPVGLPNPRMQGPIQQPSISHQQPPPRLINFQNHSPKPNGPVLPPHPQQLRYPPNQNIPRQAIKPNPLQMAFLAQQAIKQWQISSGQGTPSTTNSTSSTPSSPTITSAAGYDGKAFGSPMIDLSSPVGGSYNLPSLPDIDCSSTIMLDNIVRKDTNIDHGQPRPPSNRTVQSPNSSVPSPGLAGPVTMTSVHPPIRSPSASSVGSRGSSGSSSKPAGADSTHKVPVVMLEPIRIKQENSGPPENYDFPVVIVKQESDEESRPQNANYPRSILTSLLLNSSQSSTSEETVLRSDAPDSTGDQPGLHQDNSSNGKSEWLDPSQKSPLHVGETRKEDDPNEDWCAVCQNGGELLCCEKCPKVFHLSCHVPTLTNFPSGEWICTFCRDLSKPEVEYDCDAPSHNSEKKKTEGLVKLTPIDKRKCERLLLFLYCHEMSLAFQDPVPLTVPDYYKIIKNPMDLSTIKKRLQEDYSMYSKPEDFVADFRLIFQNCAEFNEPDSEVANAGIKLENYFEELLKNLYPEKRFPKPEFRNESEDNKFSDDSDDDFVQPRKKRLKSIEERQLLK
Conditions: Compound concentration 10.0 uM, Protein concentration 2.0 uM.

On to `COc1ccc(CCc2nc3cc(-c4c(C)noc4C)ccc3n2C[C@H](C)N2CCOCC2)cc1Cl`, for which the ΔTm in test [1] was 1.65 °C and 2.75 °C; in test [2], 0.88 °C.

One may read the ΔTm as the shift of the melting midpoint relative to a reference.
